High-throughput results: PubChem, National Center for Advancing Translational Sciences (NCATS)
Only some compounds are listed: those with a hit (about 18% of all), similar ones and a draw of the others.
TGFb inhibitor – TGF-b pathway inhibition; 1.2% of 410,000 active; Potency, µM (doses to about 46.1 µM), inactives show at the highest dose activity, negative = inhibition, most hits filed as inhibitors; HepG2 CAGA-GFP TGF-b/SMAD3 reporter, GFP fluorescence, 18 h; TGF-beta stimulated, 500 pg/mL final; AID 588855; further: potency means the concentration at half of the fitted maximal effect; on the % scale 0 is the no-effect control and ±100 the full control effect; nearly all actives have a fitted effect of over 65% in size
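Read-out: total well GFP (ex488/em500-530) summed from mean per-cell fluorescence. Cells: HEPG2 CAGA-GFP, 1% FBS DMEM, 18 h at 37 degrees C with 500 pg/mL final TGF-beta. Unstimulated wells served as the full-inhibition control; stimulated DMSO wells = 0%.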
TDP1 cell noCPT – qHTS for Inhibitors of human tyrosyl-DNA phosphodiesterase 1 (TDP1): qHTS in cells in absence of CPT; Potency, µM (doses to about 46.2 µM), inactives show at the top dose activity change, negative = growth inhibition, actives largely listed as inhibitors; 15% of 420,000 active; DT40 Tdp1-/- hTDP1 cells, no CPT, ATP luminescence, 48 h; AID 686978, 2013; further: potency means the concentration at half of the fitted maximal effect; on the % scale 0 is the no-effect control and ±100 the full control effect; nearly all actives have a fitted effect of over 55% in size
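No-CPT arm: Tdp1-/-;hTDP1 DT40 cells (400/well) plus compounds, incubated ≥48 hr at 37 °C. Readout CellTiter-Glo luminescence.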
TDP1 block – inhibitors of human tyrosyl-DNA phosphodiesterase TDP1 | 0.28% of 350,000 active | recombinant TDP1, AlphaScreen DNA substrate cleavage | Potency, µM (top dose mostly 130 µM), for the others: at the highest dose activity change, negative = inhibition, usual class: inhibitors | Q9NUW8; further: potency means the concentration at half of the fitted maximal effect; on the % scale 0 is the no-effect control and ±100 the full control effect; nearly all actives have a fitted effect of over 40% in size
Target sequence (Q9NUW8 whole entry, looked up): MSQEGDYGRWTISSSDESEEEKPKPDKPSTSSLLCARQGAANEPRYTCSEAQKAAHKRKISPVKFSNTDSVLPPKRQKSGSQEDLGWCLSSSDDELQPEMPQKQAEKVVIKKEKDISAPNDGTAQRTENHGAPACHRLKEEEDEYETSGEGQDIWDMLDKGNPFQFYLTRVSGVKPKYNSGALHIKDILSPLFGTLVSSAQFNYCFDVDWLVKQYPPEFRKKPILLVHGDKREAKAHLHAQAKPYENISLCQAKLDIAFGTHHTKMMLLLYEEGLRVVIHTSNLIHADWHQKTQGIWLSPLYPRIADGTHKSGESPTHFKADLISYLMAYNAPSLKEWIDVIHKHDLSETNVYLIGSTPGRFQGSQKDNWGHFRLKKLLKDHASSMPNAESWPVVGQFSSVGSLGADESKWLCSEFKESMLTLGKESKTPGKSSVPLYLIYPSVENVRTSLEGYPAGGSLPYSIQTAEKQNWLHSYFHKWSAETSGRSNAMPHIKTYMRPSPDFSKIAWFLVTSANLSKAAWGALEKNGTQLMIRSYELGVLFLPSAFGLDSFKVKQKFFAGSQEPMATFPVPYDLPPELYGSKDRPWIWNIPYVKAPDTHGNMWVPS
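Recombinant E. coli-expressed Tdp1 (1 nM) preincubated with compound 15 min at RT, then 5'-biotin/3'-phosphotyrosine-FITC DNA substrate (15 nM) added for 5 min. AlphaScreen beads (10 ug/ml) added, 10 min RT; tyrosine-FITC cleavage read as signal loss.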
TDP1 cell CPT – DT40-hTDP1 cell growth loss with CPT; chicken DT40 Tdp1-/-;hTDP1 cells + 20 nM CPT, ATP luminescence, 48 h; Potency, µM (top dose mostly 46.2 µM), for inactives: at the top dose activity change, negative = growth inhibition, usual class: inhibitors; 12% of 420,000 active; AID 686979; further: potency means the concentration at half of the fitted maximal effect; on the % scale 0 is the no-effect control and ±100 the full control effect; nearly all actives have a fitted effect of over 55% in size
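Chicken DT40 Tdp1-/- cells stably complemented with human TDP1 were seeded at 400 cells/well in medium containing 20 nM camptothecin, exposed to pin-transferred compounds, and grown at 37 °C for at least 48 hr. Viability was read as ATP luminescence.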
HepG2 viability – HepG2 cytotoxicity, counter-screen for TGF-b inhibitors; HepG2 CAGA-GFP viability, ATP luminescence, 18 h; Potency, µM (top dose mostly 46.1 µM), for the others: top-dose activity change, negative = cytotoxicity, usual class: cytotoxic; 0.76% of 410,000 active; further: potency means the concentration at half of the fitted maximal effect
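CellTiter-Glo luminescence gave cytotoxicity after 18 hours at 37 degrees C. The cells were HepG2 CAGA-GFP in 1% FBS DMEM, stimulated with 500 pg/mL TGF-beta after compound addition. %Activity was normalised to no-cell wells (complete cell-killing) and DMSO (no toxicity), and curves were fitted and classified.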
IL1B secr inh – inhibitors of inflammasome signaling (IL-1 beta secretion). THP-1 LPS/ATP IL-1B secretion, AlphaLISA, 16 h; stronger effect = lower value. activity change, % at 57.5 µM. 4.7% of 360,000 active. AID 743279; in the data active means activity change below about -50%; inconclusive means mostly about -30% to -49%; further: on the % scale 0 is the no-effect control and ±100 the full control effect
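THP-1 cells pretreated 1 hr with compounds (up to 57.5 uM final), then stimulated with LPS (250 ng/mL final) plus ATP (1.25 mM final); secreted IL-1B measured by AlphaLISA after 16 hr, decreased signal indicating inhibition.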
* marks the source's active call; other numbers are inactive results; i = inactive; ? = inconclusive; nt = not tested or not shown; [ ] = dose if it differs, or a comment. Unless noted, the call rests on the fitted dose curve; in most records, active means well fitted curve in the direction sought with a large enough effect; inconclusive means small, poorly fitted or top-dose-only effect, or another doubt; inactive means no such curve, though single readings can be large; an effect the other way counts as inactive or inconclusive.

SMILES | TGFb inhibitor | TDP1 cell noCPT | TDP1 block | TDP1 cell CPT | HepG2 viability | IL1B secr inh
COc1ccccc1C(=O)Nc1ccnn1C1CCN(Cc2ccc3nonc3c2)CC1 | -7% | ? | 2% | ? | -24% | 0
Cc1nc(Nc2ccccc2)[nH]c(=O)c1CCC(C)C | 1% | ? | 7% | 7.3µM* | -7% | 23
O=c1ccn([C@@H]2O[C@H](COP(=O)(O)O)[C@@H](O)[C@H]2O)c(=O)[nH]1 | nt | -21% | 1% | ? | nt | nt
CC(Cl)C(=O)c1ccc2c(c1)CCN2C(=O)C1CC1 (stereo not given) | 4% | ? | 0% | ? | -3% | -63*
Cc1ccc(OC(C)C(=O)N2CCN(CCc3ccncc3)CC2)cc1C (stereo not given) | 0% | ? | 4% | -18% | -12% | nt
COc1ccc(OC)c(CCNC(=O)Cn2ccc3cc(S(=O)(=O)N4CCCCC4)ccc32)c1 | ? | 7.3µM* | 3% | ? | -7% | nt
Cc1cc(C)n2nc(SCC(=O)N3CC(C)CC(C)C3)nc2n1 (stereo not given) | -3% | -4% | 0% | 21% | -1% | 30
Cn1cccc1CC(=O)N/N=C/c1cc([N+](=O)[O-])ccc1Cl | 4% | -9% | 0% | 16% | 3% | 9
O=[N+]([O-])c1cc(S(=O)(=O)Oc2ccccc2)ccc1Cl | ? | 0.58µM* | nt | 0.58µM* | 8.9µM* | -101*
COc1cc(-c2noc(C)c2C(=O)NCCc2c[nH]c3ccccc23)cc(OC)c1OC | 0% | ? | nt | ? | -17% | -26
C=C(C)CSc1nc2sc3c(c2c(=O)n1Cc1ccccc1)CC(C)(CC)OC3 (stereo not given) | -15% | 12µM* | 0%[12.3 µM] | ? | -21% | nt
CCOc1ccccc1-c1nnc2n1N=C(c1cc(OC)ccc1OC)CS2 | nt | nt | 13% | nt | nt | nt
CCc1nc2c(OCc3ccccc3C(=O)OC)cccn2c1N(C)C(=O)CC(C)C | 17% | 13µM* | nt | 16µM* | 0% | 10
O=C(c1cc(C(F)(F)F)cc(C(F)(F)F)c1)N1CCC2(CC1)CN(c1ccccn1)C2 | nt | 5.2µM* | nt | 4.6µM* | nt | nt
Cc1cc(C(=O)Nc2cccc(S(=O)(=O)N3CCOCC3)c2)c2ccccc2n1 | -15% | 23µM* | 0% | ? | -23% | 23
CCOC(=O)C1(C)CCCN(C(=O)c2ccc3ccccc3c2)C1 (stereo not given) | 14% | ? | nt | ? | 4% | 22
Cc1c(C#N)c(O)n(CCO)c(=O)c1N=Nc1ccc(S(N)(=O)=O)cc1 | 8% | 9% | 4% | -29% | -2% | 7
CN(C)c1ccc(CC(=O)c2nc3ccccc3s2)cc1 | -4% | ? | -1% | 16µM* | -22% | 35
CCCN1CCc2nc(SCC(=O)Nc3ccc(C)c(Cl)c3)[nH]c(=O)c2C1 | -4% | 18µM* | 11% | ? | 2% | -8
CC(=O)C1CCCN(C(=O)c2ccc3nc(Cc4cccc(Cl)c4)oc3c2)C1 (stereo not given) | ? | ? | 5% | ? | 9% | 0
CC(C)(C)NC(=O)CN(Cc1ccc2c(c1)OCO2)C(=O)CNC(=O)c1cccs1 | nt | nt | -2% | nt | nt | nt
Cc1onc(-c2ccccc2)c1C(=O)OCCOc1ccccc1F | -3% | ? | nt | ? | -4% | -23
COc1ccc(NC(=O)/C=C/c2ccc(Br)o2)cn1 | -8% | -26% | 20µM* | 0% | 11% | -13
